Source: PubChem BioAssay (NCATS)
Results filed as inconclusive are left out. Where a call stands in place of a potency, no number is given. Activity calls are given as the source filed them. The call rests on the fitted dose curve; in most records, active means well fitted inhibition curve with a large enough effect; inconclusive means small, poorly fitted or top-dose-only effect; inactive means flat fitted curve, though single readings scatter.

Tests used:
[1] = molecular target: Luciferin 4-monooxygenase (Photinus pyralis) (UniProt P08659); experiment: Biochemical firefly luciferase enzyme assay for NPC (AID 624030); further: nearly all actives have a fitted effect of over 70% in size
Method in brief: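 Direct inhibition of firefly luciferase enzyme (10 nM final, 50 mM Tris Acetate) assessed by luminescence within 5 minutes. Percent activity scaled between DMSO and PTC124 positive control, with concentration-effect curves classified by fit quality and response.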

7G8 = experiment: qHTS profiling for inhibitors of Plasmodium falciparum proliferation (AID 504749); further: nearly all actives have a fitted effect of over 60% in size; settings: P. falciparum in erythrocytes, SYBR Green DNA, 72 h; series mostly up to 28.7 µM
Method in brief: (§1)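 Infected RBCs, 0.3% parasitemia/2.5% Hct final; cpd 72 h, 37 C, 5% CO2; lysis buffer with saponin/triton/SYBR Green I, o/n RT dark; FI 485/535; norm. to artemisinin (0.29 uM) and DMSO.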

ATS95 = experiment: as above; settings: P. falciparum in erythrocytes, SYBR Green DNA, 72 h; series mostly up to 28.7 µM
Method in brief: as §1

C2A = experiment: as above; settings: P. falciparum in erythrocytes, SYBR Green DNA, 72 h; series mostly up to 28.7 µM
Method in brief: as §1

CP192 = experiment: as above; settings: P. falciparum in erythrocytes, SYBR Green DNA, 72 h; series mostly up to 28.7 µM
Method in brief: as §1

CP203 = experiment: as above; settings: P. falciparum in erythrocytes, SYBR Green DNA, 72 h; series mostly up to 28.7 µM
Method in brief: as §1

CP211 = experiment: as above; settings: P. falciparum in erythrocytes, SYBR Green DNA, 72 h; series mostly up to 28.7 µM
Method in brief: as §1

CP247 = experiment: as above; settings: P. falciparum in erythrocytes, SYBR Green DNA, 72 h; series mostly up to 28.7 µM
Method in brief: as §1

CP262 = experiment: as above; settings: P. falciparum in erythrocytes, SYBR Green DNA, 72 h; series mostly up to 28.7 µM
Method in brief: as §1

CP268 = experiment: as above; settings: P. falciparum in erythrocytes, SYBR Green DNA, 72 h; series mostly up to 28.7 µM
Method in brief: as §1

CP269 = experiment: as above; settings: P. falciparum in erythrocytes, SYBR Green DNA, 72 h; series mostly up to 28.7 µM
Method in brief: as §1

CP291 = experiment: as above; settings: P. falciparum in erythrocytes, SYBR Green DNA, 72 h; series mostly up to 28.7 µM
Method in brief: as §1

CP305 = experiment: as above; settings: P. falciparum in erythrocytes, SYBR Green DNA, 72 h; series mostly up to 28.7 µM
Method in brief: as §1

ECU = experiment: as above; settings: P. falciparum in erythrocytes, SYBR Green DNA, 72 h; series mostly up to 28.7 µM
Method in brief: as §1

GB4 = experiment: as above; settings: P. falciparum in erythrocytes, SYBR Green DNA, 72 h; series mostly up to 28.7 µM
Method in brief: as §1

HB3 = experiment: as above; settings: P. falciparum in erythrocytes, SYBR Green DNA, 72 h; series mostly up to 28.7 µM
Method in brief: as §1

PAD = experiment: as above; settings: P. falciparum in erythrocytes, SYBR Green DNA, 72 h; series mostly up to 28.7 µM
Method in brief: as §1

SC27B = experiment: as above; settings: P. falciparum in erythrocytes, SYBR Green DNA, 72 h; series mostly up to 28.7 µM
Method in brief: as §1

TAB113 = experiment: as above; settings: P. falciparum in erythrocytes, SYBR Green DNA, 72 h; series mostly up to 28.7 µM
Method in brief: as §1

TAB165 = experiment: as above; settings: P. falciparum in erythrocytes, SYBR Green DNA, 72 h; series mostly up to 28.7 µM
Method in brief: as §1
Potency means the concentration at half of the fitted maximal effect.

Luciferin 4-monooxygenase (Photinus pyralis), sequence (P08659 whole entry, looked up): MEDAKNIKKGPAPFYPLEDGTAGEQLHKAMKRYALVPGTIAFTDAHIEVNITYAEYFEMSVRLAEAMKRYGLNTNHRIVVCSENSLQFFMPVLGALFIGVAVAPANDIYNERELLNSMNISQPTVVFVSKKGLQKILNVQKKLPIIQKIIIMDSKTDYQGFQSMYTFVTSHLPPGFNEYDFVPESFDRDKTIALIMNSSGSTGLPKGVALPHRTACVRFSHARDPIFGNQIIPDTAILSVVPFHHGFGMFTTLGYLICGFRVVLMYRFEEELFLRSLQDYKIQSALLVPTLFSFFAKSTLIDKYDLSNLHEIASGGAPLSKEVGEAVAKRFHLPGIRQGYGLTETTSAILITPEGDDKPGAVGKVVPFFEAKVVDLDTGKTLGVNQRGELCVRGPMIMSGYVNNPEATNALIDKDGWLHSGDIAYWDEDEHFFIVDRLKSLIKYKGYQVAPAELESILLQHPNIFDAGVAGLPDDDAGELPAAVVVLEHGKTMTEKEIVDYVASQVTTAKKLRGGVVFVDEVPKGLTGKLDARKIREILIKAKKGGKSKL

Row | Structure (SMILES) | Potency [1] | Potency (7G8) | Potency (ATS95) | Potency (C2A) | Potency (CP192) | Potency (CP203) | Potency (CP211) | Potency (CP247) | Potency (CP262) | Potency (CP268) | Potency (CP269) | Potency (CP291) | Potency (CP305) | Potency (ECU) | Potency (GB4) | Potency (HB3) | Potency (PAD) | Potency (SC27B) | Potency (TAB113) | Potency (TAB165)
1 | CC12C=CC(=O)C=C1[C@@H](F)CC1C2C(O)CC2(C)C1CC[C@]2(O)C(=O)CO (stereo not given in full) | inactive | inactive | inactive | inactive | inactive | inactive | inactive | inactive | inactive | inactive | inactive | inactive | inactive | inactive | inactive | inactive | inactive | inactive | inactive | inactive
2 | COC(c1ccccc1)(c1ccccc1)C(Oc1nc(C)cc(C)n1)C(=O)O (stereo not given) | inactive | inactive | inactive | inactive | inactive | inactive | inactive | inactive | inactive | inactive | inactive | inactive | inactive | inactive | inactive | inactive | inactive | inactive | inactive | inactive
3 | CC1CCC(C(C)C)C(O)C1 (stereo not given) | inactive | inactive | inactive | inactive | inactive | inactive | inactive | inactive | inactive | inactive | inactive | inactive | inactive | inactive | inactive | inactive | inactive | inactive | inactive | inactive
4 | C=CCn1c(=O)n(C2OC(CO)C(O)C2O)c2nc(N)[nH]c(=O)c21 (stereo not given) | inactive | inactive | inactive | inactive | inactive | inactive | inactive | inactive | inactive | inactive | inactive | inactive | inactive | inactive | inactive | inactive | inactive | inactive | inactive | inactive
5 | O=C1CC[C@H](C(=O)N[C@@H]2C[C@H]2c2ccccc2)N1 | inactive | inactive | inactive | inactive | inactive | inactive | inactive | inactive | inactive | inactive | inactive | inactive | inactive | inactive | inactive | inactive | inactive | inactive | inactive | inactive
6 | CCCCC/C(C=O)=C/c1ccccc1 | inactive | inactive | inactive | inactive | inactive | inactive | inactive | inactive | inactive | inactive | inactive | inactive | inactive | inactive | inactive | inactive | inactive | inactive | inactive | inactive
7 | O=[N+]([O-])O[C@H]1CO[C@H]2[C@@H]1OC[C@H]2O | inactive | inactive | inactive | inactive | inactive | inactive | inactive | inactive | inactive | inactive | inactive | inactive | inactive | inactive | inactive | inactive | inactive | inactive | inactive | inactive
8 | CNC1C(O)C(OC2C(N)CC(N)C(OC3OC(CN)=CCC3N)C2O)OCC1(C)O (stereo not given) | inactive | inactive | inactive | inactive | inactive | inactive | inactive | inactive | inactive | inactive | inactive | inactive | inactive | inactive | inactive | inactive | inactive | inactive | inactive | inactive
9 | CC(O)C(N)C(=O)O (stereo not given) | inactive | inactive | inactive | inactive | inactive | inactive | inactive | inactive | inactive | inactive | inactive | inactive | inactive | inactive | inactive | inactive | inactive | inactive | inactive | inactive
10 | Cc1ccc(Nc2ncccc2C(=O)O)cc1C | 11400 nM (active) | inactive | inactive | inactive | inactive | inactive | inactive | inactive | inactive | inactive | inactive | inactive | inactive | inactive | inactive | inactive | inactive | inactive | inactive | inactive
11 | CCN(CC)C(=O)Nc1ccc(OC[C@H](O)CNC(C)(C)C)c(C(C)=O)c1 | inactive | inactive | inactive | inactive | inactive | inactive | inactive | inactive | inactive | inactive | inactive | inactive | inactive | inactive | inactive | inactive | inactive | inactive | inactive | inactive
12 | COc1cccc2c1C(=O)c1c(O)c3c(c(O)c1C2=O)C[C@@](O)(C(=O)CO)C[C@@H]3OC1CC(N)C(O)C(C)O1 (stereo not given in full) | inactive | 316 nM (active) | 2000 nM (active) | 2240 nM (active) | 1900 nM (active) | 4780 nM (active) | 1690 nM (active) | 2240 nM (active) | 2390 nM (active) | 3790 nM (active) | 3380 nM (active) | 3380 nM (active) | 3380 nM (active) | 3160 nM (active) | 1690 nM (active) | 2000 nM (active) | 2240 nM (active) | 2510 nM (active) | 2510 nM (active) | 2240 nM (active)
13 | Cc1ccc(S(=O)(=O)NC(=O)NC(C)Cc2ccccc2)cc1 (stereo not given) | inactive | inactive | inactive | inactive | inactive | inactive | inactive | inactive | inactive | inactive | inactive | inactive | inactive | inactive | inactive | inactive | inactive | inactive | inactive | inactive
14 | NC(C(=O)O)c1ccc(O)cc1 (stereo not given) | inactive | inactive | inactive | inactive | inactive | inactive | inactive | inactive | inactive | inactive | inactive | inactive | inactive | inactive | inactive | inactive | inactive | inactive | inactive | inactive
15 | CCCC[C@H](O)c1ccccc1 | inactive | inactive | inactive | inactive | inactive | inactive | inactive | inactive | inactive | inactive | inactive | inactive | inactive | inactive | inactive | inactive | inactive | inactive | inactive | inactive
16 | CC(=O)NC[C@@H]1CN(c2ccc(N3CCOCC3)c(F)c2)C(=O)O1 | inactive | inactive | inactive | inactive | inactive | inactive | inactive | inactive | inactive | inactive | inactive | inactive | inactive | inactive | inactive | inactive | inactive | inactive | inactive | inactive
17 | C=CC1CN2CCC1CC2[C@@H](O)c1ccnc2ccc(OC)cc12 (stereo not given in full) | inactive | 50.1 nM (active) | 251 nM (active) | 891 nM (active) | 757 nM (active) | 426 nM (active) | 675 nM (active) | 1000 nM (active) | 338 nM (active) | 536 nM (active) | 601 nM (active) | 478 nM (active) | 478 nM (active) | 112 nM (active) | 135 nM (active) | 158 nM (active) | 251 nM (active) | 891 nM (active) | 355 nM (active) | 251 nM (active)
18 | CC(O)C1CCC2C3CCC4CC(O)CCC4(C)C3CCC12C (stereo not given) | inactive | inactive | inactive | inactive | inactive | inactive | inactive | inactive | inactive | inactive | inactive | inactive | inactive | inactive | inactive | inactive | inactive | inactive | inactive | inactive
19 | CC1(C)OC[C@@H]2O[C@@]3(C(=O)O)OC(C)(C)O[C@@H]3[C@@H]2O1 | inactive | inactive | inactive | inactive | inactive | inactive | inactive | inactive | inactive | inactive | inactive | inactive | inactive | inactive | inactive | inactive | inactive | inactive | inactive | inactive
20 | CCCCCCCCCCCCCCCC(=O)OCC(COP(=O)(O)OCC[N+](C)(C)C)OC(=O)CCCCCCCCCCCCCCC (stereo not given) | inactive | inactive | inactive | inactive | inactive | inactive | inactive | inactive | inactive | inactive | inactive | inactive | inactive | inactive | inactive | inactive | inactive | inactive | inactive | inactive
21 | CC(c1ncncc1F)[C@](O)(Cn1cncn1)c1ccc(F)cc1F (stereo not given in full) | inactive | inactive | inactive | inactive | inactive | inactive | inactive | inactive | inactive | inactive | inactive | inactive | inactive | inactive | inactive | inactive | inactive | inactive | inactive | inactive
22 | CCC(C(=O)O)C1OC(C(C)C(O)C(C)C(=O)C(CC)C2OC3(C=CC(O)C4(CCC(C)(C5CCC(O)(CC)C(C)O5)O4)O3)C(C)CC2C)C(C)CC1C (stereo not given) | inactive | 79.4 nM (active) | 178 nM (active) | 126 nM (active) | 169 nM (active) | 37.9 nM (active) | 67.5 nM (active) | 112 nM (active) | 536 nM (active) | 75.7 nM (active) | 95.3 nM (active) | 60.1 nM (active) | 53.6 nM (active) | 178 nM (active) | 53.6 nM (active) | 79.4 nM (active) | 224 nM (active) | 89.1 nM (active) | 79.4 nM (active) | 158 nM (active)
23 | CO/N=C(/C(=O)N[C@@H]1C(=O)N2C(C(=O)O)=C(CSc3nc(C)c(CC(=O)O)s3)CS[C@H]12)c1csc(N)n1 | inactive | inactive | inactive | inactive | inactive | inactive | inactive | inactive | inactive | inactive | inactive | inactive | inactive | inactive | inactive | inactive | inactive | inactive | inactive | inactive
